Bioassay records as filed in PubChem BioAssay.
HepG2 viability – qHTS for Inhibitors of TGF-b: Cytotox Counterscreen; 410,000 compounds, 0.76% hits; Potency, µM (series often up to 46.1 µM), usual class: cytotoxic; HepG2 CAGA-GFP viability, ATP luminescence, 18 h
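HepG2 CAGA-GFP cells (1000/well, DMEM with 1% FBS) received compound, then TGF-beta at 500 pg/mL final, and were incubated 18 hours at 37 degrees C. Viability was read by CellTiter-Glo luminescence. Media-only wells were set as complete cell-killing and DMSO as no toxicity.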
ATXN viability – Viability Counterscreen for Primary qHTS for Inhibitors of ATXN expression; S2 cells (HEK-293 line with an ATXN2-luciferase reporter) viability, CellTiter-Fluor protease fluorescence, 24 h; Potency, µM (doses to about 56.7 µM), actives largely listed as cytotoxic; 400,000 compounds, 0.49% hits; AID 651635, 2014; note: nearly all actives have a fitted effect of over 40% in size
LDHA inh – qHTS assay for inhibitors of human lactate dehydrogenase; activity change, % (values are at about 110 or 230 µM); 480,000 compounds, 0.15% hits; L-lactate dehydrogenase A chain (Homo sapiens), P00338; purified LDHA, NADH/diaphorase-resazurin fluorescence; active compounds read low; in the data active = activity change below about -30%; inconclusive = mostly about -25% to -30%
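Resorufin fluorescence (ex540/em590), read at 0 and 20 min after diaphorase/resazurin addition, reports the NADH left after a 5 min room-temperature reaction of 2 nM human LDH5 with 0.06 mM NADH and 0.2 mM pyruvate.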
TGFb SMAD3 inh – qHTS for Inhibitors of TGF-b | HepG2 CAGA-GFP TGF-b/SMAD3 reporter, GFP fluorescence, 18 h; TGF-beta stimulated, 500 pg/mL final | Potency, µM (titrated, usually from 46.1 µM), usual class: inhibitors | 410,000 compounds, 1.2% hits; note: nearly all actives have a fitted effect of over 65% in size
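Per well, imaged GFP fluorescence of HEPG2 CAGA-GFP cells gives the signal; cells get compound, then TGF-beta (500 pg/mL final), 18 h at 37 degrees C; %Activity versus -TGF-beta and +DMSO controls.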
mIDH1 inhibitor – qHTS for Inhibitors of mutant isocitrate dehydrogenase 1 (IDH1): qHTS; Isocitrate dehydrogenase [NADP] cytoplasmic (Homo sapiens), O75874; IDH1-R132H enzyme, NADPH consumption, diaphorase/resazurin fluorescence; Potency, µM (top dose mostly 76.6 µM), usual class: inhibitors; 390,000 compounds, 0.093% hits; AID 602179, 2012; note: nearly all actives have a fitted effect of over 65% in size
Target sequence (O75874 whole entry R132H, stated change not applied): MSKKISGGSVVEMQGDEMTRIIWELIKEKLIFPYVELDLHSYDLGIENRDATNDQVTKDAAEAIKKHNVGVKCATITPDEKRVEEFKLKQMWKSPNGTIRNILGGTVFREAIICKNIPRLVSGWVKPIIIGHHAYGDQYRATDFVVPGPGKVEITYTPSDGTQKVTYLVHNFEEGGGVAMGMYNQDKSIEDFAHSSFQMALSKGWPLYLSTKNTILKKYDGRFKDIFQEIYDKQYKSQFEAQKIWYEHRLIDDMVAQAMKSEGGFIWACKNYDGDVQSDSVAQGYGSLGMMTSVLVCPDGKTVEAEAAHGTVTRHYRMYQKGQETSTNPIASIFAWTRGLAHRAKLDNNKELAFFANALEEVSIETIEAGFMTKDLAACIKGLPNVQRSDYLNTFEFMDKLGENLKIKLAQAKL
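IDH1-R132H (0.5 ug/mL) preincubated 30 min with compound, then NADPH (0.016 mM) and alpha-KG (2 mM) added; 80 min at RT, pH 7.5. Remaining NADPH coupled via diaphorase/resazurin to fluorescence (540/590 nm); concentration-response curves normalized to no-enzyme control.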
ATXN2 expr inh – Primary qHTS for Inhibitors of ATXN expression | AID 1745845, 2022 | HEK-293 ATXN2-luciferase reporter, luminescence, 24 h | Potency, µM (highest dose often 57 µM), most hits filed as inhibitors | 360,000 compounds, 0.72% hits; note: nearly all actives have a fitted effect of over 55% in size
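qHTS (up to 57 uM final) was run with 24 h compound exposure of reporter cells at 37 °C. Each well was multiplexed: SteadyGlo luminescence measured ATXN2-luciferase expression after a fluorogenic Gly-Phe-AFC viability readout (25 uM final).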
Hits are given with their value; . = inactive; ? = inconclusive; / = no result shown. This is a sample that favours compounds with a hit; in the whole collection about 2.2% have one here. Unless noted, calls come from the whole dose curve; as a rule, active = well fitted curve in the direction sought with a large enough effect; inconclusive = small, poorly fitted or top-dose-only effect, or another doubt; inactive = no such curve, though single readings can be large; an effect the other way counts as inactive or inconclusive.

SMILES	HepG2 viability	ATXN viability	LDHA inh	TGFb SMAD3 inh	mIDH1 inhibitor	ATXN2 expr inh
CC1CC(=O)Nc2ccccc2N1C(=O)CN(C)C(=O)c1cc(Cl)cc(Cl)c1 (centres undefined)	/	/	.	/	/	/
O=C(N[C@@H]1CCC(=O)N(CC[C@H](Sc2ccc(Br)cc2)c2ccccc2)CC1)OCc1ccccc1	.	?	.	?	.	.
CCN1CCC2(CC1)N=C(SCC(=O)Nc1ccc(F)cc1F)C(c1ccccc1)=N2	/	/	.	/	/	/
Cc1ccc(N=C2NN=C(c3cc(C)n(CC4CCCO4)c3C)CS2)cc1 (centres undefined)	/	/	.	/	/	/
Cc1cc(N/N=C/c2cccc([N+](=O)[O-])c2)nc(-n2nc(C)cc2C)n1	.	.	.	.	.	.
Cc1cc(C)nc(Nc2nc(C(N)Cc3ccc(Cl)cc3)cs2)n1 (centres undefined)	.	?	.	16µM	/	?
COc1ccc(CNS(=O)(=O)c2cc(-c3cc(C)no3)ccc2OC)cc1OC	.	.	.	.	.	.
CCOc1ccc(Cl)cc1-c1cc(C(=O)NCc2ccccc2)[nH]n1	.	.	.	?	/	.
CC1(Cc2ccc(OC(F)(F)F)cc2)C(=O)Nc2c(Cl)ccc(Cl)c21 (centres undefined)	.	?	.	15.8µM	/	?
COc1ccc(S(=O)(=O)Nc2cc(SCC(=O)O)c(O)c3ccccc23)cc1	.	?	.	11µM	.	/
CCCCCn1nc(C(=O)N(CCC(=O)OCC)CC2CC2)c2ccccc2c1=O	/	/	.	/	/	/
CC(=O)NCCCOc1ccc([N+](=O)[O-])cc1Cl	.	.	.	.	.	/
CCNC(=O)CC1SC(=Nc2ccc(Cl)cc2)N(CC)C1=O (centres undefined)	12.6µM	.	.	?	.	/
COc1ccc(OC(F)(F)F)cc1CC1(C)C(=O)Nc2ccc(-c3ccsc3)cc21 (centres undefined)	.	/	.	12.6µM	/	.
COc1cc(CN2CCN(Cc3ccco3)CC2)cc(OC)c1	.	.	-32	.	.	.
O=C(/C=C/c1cccs1)Nc1nc(-c2ccccc2)cs1	.	?	.	.	.	.
CC(=O)Nc1cc(O)c2nonc2c1O	0.56µM	/	.	0.56µM	/	/
COc1ccc(-c2ccc3[nH]c4c(c3c2)CCN2C[C@@H]([C@H](C)O)[C@@H](N(C)C(=O)Nc3cc(Cl)cc(Cl)c3)C[C@@H]42)cc1	.	/	.	?	.	.
Cc1csc(SCC(=O)Nc2ccccc2C(=O)Nc2ccc(F)cc2)n1	/	/	.	/	/	/
Clc1ccc(C2=NNC(=NCc3ccc4c(c3)OCO4)SC2)cc1	.	?	.	16µM	.	.
COc1ccc(OC)c(CNC(=O)CCSCc2ccc(F)cc2Cl)c1	.	.	.	.	.	/
O=[N+]([O-])/C=C/c1cc2ccccc2[nH]1	20µM	?	.	?	.	/
C[C@H](NC(=O)c1sccc1OCc1ccc(Cl)cc1)c1ccccc1	/	/	/	/	/	22µM
C#CCn1c(=O)n(-c2cccc(Cl)c2C)c(=O)c2c3c(sc21)CN(C(C)=O)CC3	.	.	.	.	.	.
Cc1ccc(-c2nc3n(n2)Cc2ccccc2-3)cc1	.	.	.	.	.	.
SMILES	HepG2 viability	ATXN viability	LDHA inh	TGFb SMAD3 inh	mIDH1 inhibitor	ATXN2 expr inh
COc1cc(C(C[N+](=O)[O-])c2c(N)n(C)c(=O)n(C)c2=O)ccc1O (centres undefined)	.	?	.	?	.	?
Nc1ccccc1C#CC(=O)c1ccccc1	.	?	.	3.55µM	.	/
Oc1ccccc1/C=N/NC(=S)NC1CC2CC1C1C=CCC21 (centres undefined)	18µM	?	.	?	.	.
Oc1cc(NCCc2cccnc2)cc2cccnc12	11µM	?	.	?	/	40µM
Cc1cc(C(C)(C)CC(C)(C)C)ccc1OCCOCC[N+](C)(C)Cc1ccccc1	20µM	?	.	?	.	?
CC(C)N=c1scc(-c2ccco2)n1/N=C/c1ccc(O)c(O)c1	.	31.6µM	.	?	.	.
CCOC(=O)c1ccc(N2C(=O)c3n[nH]c(-c4ccco4)c3C2c2cccc(F)c2)cc1 (centres undefined)	16µM	?	.	?	.	?
O=S(=O)(NCc1cccs1)c1ccc(Cl)s1	.	.	.	.	.	.
CCCCOc1ccc(C(=O)NNC(=S)NC(=O)CC)cc1	.	?	.	.	.	25.1µM
C=C(C)COc1ccc(-c2n[nH]c(C)c2-c2ccc(Br)cc2)c(O)c1	14µM	/	.	13µM	.	.
COC(=O)c1ccccc1NC(=O)Cc1nc(-c2ccc(OC)cc2)no1	18µM	/	.	?	.	/
CN(C)S(=O)(=O)n1cc(/C=C(\NC(=O)c2ccccc2)C(=O)NCCCN2CCOCC2)c2ccccc21	.	.	.	.	.	.
Cc1cc(CC(C)CC(C)(C)C)n(O)c(=O)c1 (centres undefined)	.	/	.	5.6µM	/	/
CN(C)CCCN1C(=O)c2cccc3cccc(c23)C1=O	.	.	.	.	.	?
NC(=O)/C=C/C(=O)Nc1ccc(Cl)cc1	.	?	.	.	.	?
Cc1cccc2c1-c1sc(C(=O)NCCCN3CCCC(C)C3)cc1CO2 (centres undefined)	.	?	.	?	.	35µM
COc1ccc(C=C2C(=O)OC(C)(C)OC2=O)cc1OC	.	.	.	.	.	/
Nc1ccccc1C#Cc1ccc([N+](=O)[O-])cc1	.	?	.	.	.	.
O=C(C1CCN(c2ncnc3c2nc2n3CCCCC2)CC1)N1CCN(c2cccc(Cl)c2)CC1	.	18µM	.	?	.	/
O=C(C1CCCN1S(=O)(=O)c1ccc(Cl)c(Cl)c1)N1CCCCC1 (centres undefined)	.	.	.	.	.	.
O=C(NCc1nnnn1-c1cccc(F)c1)c1ccc(S(=O)(=O)N2CCOCC2)cc1	.	.	.	.	.	.
Cc1ccc(NC(=O)CN2C(=O)C(c3ccc(C(C)(C)C)cc3)=NC2(C)C)cc1	.	/	.	.	.	/
Cc1nc2ccc(NC(=O)c3ccccc3)cc2s1	.	.	.	.	.	.
Cc1cc(C)n(-c2nc(NCCCN(C)C)c3c4c(sc3n2)CCCC4)n1	.	/	.	?	.	22.4µM
CNCCCOc1ccc(Cl)cc1C(C)(C)C	.	?	.	?	.	?
COc1ccccc1NC(=O)/C=C/c1nc2ccccc2o1	/	/	.	/	/	/
O=C(OCc1nc2ccsc2c(=O)[nH]1)c1ccc(Cl)s1	.	.	.	.	.	.
Nc1[nH]c(C(=O)c2ccccc2)c(-c2ccccc2C(F)(F)F)c1C(=O)NCCc1cccs1	/	.	.	/	/	.
